Data on five compounds can be found in PubChem BioAssay.

SMILES strings stand for the structures. Results filed as inconclusive are left out. Calls of active or inactive are those of the source.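 Rule for the calls, unless noted: active = viability at or under a set limit in both replicates, limit being median viability minus 3 SD (cut at about 48% in these data, passing the limit was not always enough); inconclusive = at or under the limit in just one replicate; inactive = at or above the limit in both replicates.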

A short description of assay [1]: Her2 expression decrease, cell viability multiplex – SKBR3 breast tumor cells, AlphaScreen, ATP viability, primary screen (AID 461;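 active = Her2 level under about 52% in both replicate screens, with viability over 70% of control, limit read from the data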;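 for Her2 level: lower value means less Her2 protein in the cells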;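 for viability: percent of carrier control wells set as 100% viability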). As to conditions: SKBR3 Her2 protein level, 18-24 h, measured here: SKBR3 viability, ATP luminescence, at 10 µM.
The target of assay [2] is Receptor tyrosine-protein kinase erbB-2 (Homo sapiens) (UniProt P04626). The assay is described as above. As to conditions: 18-24 h, at 10 µM, stronger effect = lower value.
The nature of assay [3]: reduced viability of SK-BR-3 breast cancer cells – cell-based, 24 h, human, pilot screen (AID 572;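 active = viability at or below 10% of carrier control in both of two separate runs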;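 note: compound exposure lasted between 18 and 24 h rather than exactly 24 h; 100% = carrier-treated control wells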). As to conditions: SK-BR-3 viability, CellTiter-Glo luminescence, at 10 µM, stronger effect = lower value. (In general: Cellular ATP, detected with luciferase, serves as a proxy for viable cell number.)
Assay [4] can be described thus: HUVEC growth inhibition – cell-based, human, primary screen (AID 575;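 active = viability at or below 30% in both replicate assays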;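 note: 100% = median of untreated cell wells with 0.1% DMSO on each plate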). As to conditions: HUVEC proliferation, CellTiter-Glo luminescence, 72 h; at 10 µM; stronger effect = lower value.
Assay [5] can be described thus: H69AR cell proliferation blockers – human, duplicate replicates, primary screen (AID 580).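 Note: 100% = mean luminescence of untreated wells and 0% = no signal.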 As to conditions: H69AR lung tumor cells viability, ATP luminescence, 72 h; at 10 µM; stronger effect = lower value.
A short description of assay [6]: MRP1 drug-resistance reversers in H69AR cells – cell-based, doxorubicin co-treatment, pilot screen (AID 601;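 active = viability loss from added drug above about 55%, and viability with drug at most 40%, in both replicates, limit read from the data, passing the limit was not always enough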). As to conditions: CellTiter-Glo, 72 h, at 10 µM; for differential viability (reversal): stronger effect = higher value.
A short description of assay [7]: yeast transport mutant growth inhibition pilot in 384-well plates, post-Golgi transport modulator project (AID 636; in the data active = inhibition above about 31%). As to conditions: absorbance 615 nm, about 18 h, stronger effect = higher value.
The nature of assay [8]: growth suppression of yeast trafficking mutant, preliminary HTS, modulators of trafficking downstream of Golgi apparatus project, 1536-format plate, OD 615 nm (AID 637; in the data active = inhibition above about 30%). As to conditions: yeast transport mutant growth, absorbance 615 nm, 18 h; stronger effect = higher value.
A short description of assay [9]: S. cerevisiae growth inhibition in permissive medium (OD615), pilot counter-assay for S. cerevisiae lifespan shortening project, permissive growth control (AID 705;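 active = growth inhibition above 25% in both replicates, a cutoff set 3 SD above the mean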). As to conditions: OD615, 24 h, at 10 µM, stronger effect = higher value.
Assay [10] can be described thus: S. cerevisiae growth inhibition in restrictive medium, OD615, pilot screen, restrictive growth control, yeast lifespan reduction project (AID 706;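 active = growth inhibition above a set limit, 3 SD over mean compound inhibition, in both replicates, cut at about 43% in these data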;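 note: modified DeaD lifespan yeast strain shifted to restrictive glucose medium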). As to conditions: OD615, 48 h, at 10 µM, stronger effect = higher value.
Assay [11] in a line: doxorubicin toxicity protection in MRP-1 cells – H69AR cells, CellTiter-Glo, duplicate, MRP-1 activator project, pilot screen (AID 807;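 active = viability increase at or above a cutoff of the median across tested compounds plus 3 SD, cut at about 8.5% in these data, passing the limit was not always enough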;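 note: compound pretreatment 18-22 h then 72 h combined with doxorubicin; 0% = doxorubicin alone and 100% = vehicle without doxorubicin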). As to conditions: H69AR viability with doxorubicin, CellTiter-Glo luminescence; at 10 µM; stronger effect = higher value.
The nature of assay [12]: viability of HCT116 without oncogenic beta-catenin – human colon tumor cells, pilot screen (AID 823;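 active = cell viability at or below a set limit in both duplicate runs, the limit being the all-compound median minus 4 SD, cut at about 23% in these data, passing the limit was not always enough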;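 note: 0% = wells killed by 20 µM Hyamine and 100% = untreated DMSO cell wells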). As to conditions: HCT116 beta-catenin knockout viability, CellTiter-Glo, 60 h; at 10 µM; stronger effect = lower value.
The nature of assay [13]: viability of PTEN-null HCT116 cells – cell-based, HCT116 clonal line, CellTiter-Glo, pilot screen (AID 824;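 active = viability at or below 27.92% in each of two runs, the all-compound median minus 4 SD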;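 note: 0% = 20 µM Hyamine control and 100% = vehicle cell control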). As to conditions: HCT116 PTEN-deleted viability, 60 h, at 10 µM, stronger effect = lower value.
A short description of assay [14]: RAM pathway blockade in budding yeast – dse1pr::URA3 reporter, 5-FOA selection, pilot screen (AID 869;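 active = inhibition over a set limit, the all-compound mean plus 3 SD, in both replicate runs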;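 note: 0% = DMSO wells with no growth and 100% = 10 µM 1-NA-PP1 with full growth; RAM network block rescues cells from 5-FOA so hits raise OD615 growth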). As to conditions: S. cerevisiae dse1pr::URA3 5-FOA growth, OD615, 2 d; at 10 µM; stronger effect = higher value; strain carries analog-sensitive mutant Cbk1 kinase.
Assay [15] in a line: RAM signaling pathway blockade in yeast – S. cerevisiae, Pdr1DBD-CYC8 efflux-inhibited sensitized strain, primary screen (AID 1298;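 active = RAM network inhibition above 8.4% in each of two replicates, 3 SD over the compound average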;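 note: 0% = DMSO untreated cells without growth and 100% = 10 µM 1-NA-PP1 full growth; higher means more yeast growth rescued from 5-FOA killing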). As to conditions: S. cerevisiae cbk1-as DSE1-URA3 strain, 5-FOA growth OD615, 2 d; at 50 µM; stronger effect = higher value.
[16] abbreviates: H69AR cells + 2 uM doxorubicin, measured here: viability with 2 uM doxorubicin, stronger effect = lower value.
Where [17] appears, read: H69AR cells, compound alone cytotoxicity.

For orientation: viability means a read-out of living cells in per cent, often relative to untreated cells. The inhibition is the relative decrease from the control value, in per cent.

Sequence of Receptor tyrosine-protein kinase erbB-2 (Homo sapiens) (P04626 whole entry, looked up): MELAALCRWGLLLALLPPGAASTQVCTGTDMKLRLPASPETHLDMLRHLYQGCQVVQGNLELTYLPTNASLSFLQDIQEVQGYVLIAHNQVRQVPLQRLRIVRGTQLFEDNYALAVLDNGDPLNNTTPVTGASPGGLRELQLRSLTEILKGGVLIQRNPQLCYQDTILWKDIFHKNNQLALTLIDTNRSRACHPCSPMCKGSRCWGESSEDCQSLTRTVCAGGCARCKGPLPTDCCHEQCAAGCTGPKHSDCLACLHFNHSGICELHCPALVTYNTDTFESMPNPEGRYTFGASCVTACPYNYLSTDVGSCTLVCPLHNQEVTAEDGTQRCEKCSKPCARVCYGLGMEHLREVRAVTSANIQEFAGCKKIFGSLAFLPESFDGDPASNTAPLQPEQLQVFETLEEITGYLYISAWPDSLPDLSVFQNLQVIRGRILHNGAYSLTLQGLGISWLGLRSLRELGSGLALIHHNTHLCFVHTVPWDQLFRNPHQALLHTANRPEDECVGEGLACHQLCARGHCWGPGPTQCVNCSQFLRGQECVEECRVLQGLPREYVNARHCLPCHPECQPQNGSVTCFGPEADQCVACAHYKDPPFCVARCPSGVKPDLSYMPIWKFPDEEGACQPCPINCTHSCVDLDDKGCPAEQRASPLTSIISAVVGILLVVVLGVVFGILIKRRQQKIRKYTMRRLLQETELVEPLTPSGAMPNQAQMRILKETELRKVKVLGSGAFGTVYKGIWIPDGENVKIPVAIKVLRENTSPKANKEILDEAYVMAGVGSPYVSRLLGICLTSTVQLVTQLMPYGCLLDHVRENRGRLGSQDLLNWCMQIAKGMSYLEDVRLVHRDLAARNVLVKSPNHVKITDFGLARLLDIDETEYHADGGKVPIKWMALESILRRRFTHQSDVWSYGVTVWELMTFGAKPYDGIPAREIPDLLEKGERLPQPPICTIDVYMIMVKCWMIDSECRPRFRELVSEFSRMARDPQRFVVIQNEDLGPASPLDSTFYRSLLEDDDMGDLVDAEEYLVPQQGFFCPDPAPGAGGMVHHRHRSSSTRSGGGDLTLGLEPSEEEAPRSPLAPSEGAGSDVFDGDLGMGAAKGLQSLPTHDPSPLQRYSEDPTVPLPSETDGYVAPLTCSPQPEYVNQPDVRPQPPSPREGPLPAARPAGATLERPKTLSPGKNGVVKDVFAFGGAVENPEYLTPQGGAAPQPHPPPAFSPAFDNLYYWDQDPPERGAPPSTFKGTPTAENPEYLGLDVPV

With `COc1ccc(C)cc1NC(=O)C1CCN(S(=O)(=O)c2cccc3cccnc23)CC1`, the viability was 80.5% in assay [1]; 80.5% (inactive) in assay [3]; 102% (inactive) in [4]; 90.9% (inactive) in assay [5]; 86.1% in [6] (setting [16]); 90.9% in assay [6] (setting [17]). Further, the viability in assay [12] is 95.3% (inactive); in [13], 86% (inactive). In assay [2], the Her2 level was 94.5% (inactive). Further, in assay [6] (H69AR cells + 2 uM doxorubicin), the differential viability (reversal) was 4.79% (inactive). The figures for the inhibition in [7], in [8] and in assay [14] were -5.33% (inactive), -1.48% (inactive) and 1.77% (inactive), respectively. Moreover, the figures for the growth inhibition in [9] and in assay [10] were -0.795% (inactive) and -2.36% (inactive), respectively. Moreover, the viability increase in assay [11] is -2.44% (inactive). Besides, the RAM network inhibition in [15] was 4.45% (inactive).
Regarding `COc1ccc(-c2nnc(SCC(=O)NC(C)c3ccccc3)o2)cc1` (stereo not given), the viability in [1] was 94%; in assay [3], 94% (inactive); in [4] it was 82% (inactive); in [5], 100% (inactive); in assay [6] (setting [16]), 94.4%; in assay [6] (setting [17]), 100%. For the same compound, the viability in assay [12] was 90.8% (inactive); in assay [13], 89.8% (inactive). Moreover, in assay [2], the Her2 level was 102% (inactive). In [6] (H69AR cells + 2 uM doxorubicin), the differential viability (reversal) was 5.95% (inactive). Also, the inhibition is 1.87% (inactive) in assay [7], 2.33% (inactive) in [8] and 1.37% (inactive) in assay [14]. The values for the growth inhibition in assay [9] and in assay [10] were -4.83% (inactive) and -1.46% (inactive), respectively. For the same compound, the viability increase in assay [11] was -3.41% (inactive). For the same compound, the RAM network inhibition in assay [15] was 6.94% (inactive).
Regarding `CCn1c(-c2cc(Br)ccc2O)n[nH]c1=S`, the viability in assay [1] was 99%; in assay [3], 99% (inactive); in assay [4] it was 107% (inactive); in assay [5] it was 98% (inactive); in assay [6] (setting [16]), 97.6%; in [6] (setting [17]) it was 98%. Moreover, the viability was 98.9% (inactive) in assay [12] and 96.8% (inactive) in assay [13]. In assay [2], the Her2 level was 88.5% (inactive). Also, the differential viability (reversal) in assay [6] (H69AR cells + 2 uM doxorubicin) is 0.39% (inactive). Besides, the inhibition in assay [7] is -4.59% (inactive); in [8] it was 3.02% (inactive); in assay [14], 1.45% (inactive). Also, the growth inhibition in assay [9] is -10% (inactive); in assay [10], -14.2% (inactive). Moreover, in [11], the viability increase was -1.24% (inactive). Besides, in assay [15], the RAM network inhibition was 0.78% (inactive).
For the compound `Cn1nnnc1SCC(=O)Nc1ccccc1C(=O)NCc1ccccc1`, the viability is 99% in [1]; 99% (inactive) in assay [3]; 108% (inactive) in assay [4]; 90.2% (inactive) in assay [5]; 94.9% in assay [6] (setting [16]); 90.2% in assay [6] (setting [17]). Besides, the viability in [12] is 97.6% (inactive); in [13], 97.8% (inactive). Further, in assay [2], the Her2 level is 98% (inactive). For the same compound, the differential viability (reversal) in [6] (H69AR cells + 2 uM doxorubicin) was -4.73% (inactive). Further, the inhibition is -6.49% (inactive) in [7], -7.33% (inactive) in [8] and 1.04% (inactive) in assay [14]. In addition, the growth inhibition in assay [9] is -9.6% (inactive); in assay [10] it was 4.06% (inactive). Besides, the viability increase in [11] was -2.1% (inactive). The RAM network inhibition in assay [15] was 7.35% (inactive).
Regarding `CCOC(=O)c1c(C)n(OCc2ccccc2)c2ccc3c(no[n+]3[O-])c12`, the viability in assay [1] is 60%; in assay [3], 60% (inactive); in [4], 64.8% (inactive); in [5] it was 52.9% (inactive); in [6] (setting [16]) it was 67.1%; in [6] (setting [17]) it was 52.9%. Moreover, the viability in [12] was 62.8% (inactive); in [13], 62.9% (inactive). In addition, in assay [2], the Her2 level is 78.5% (inactive). Moreover, the differential viability (reversal) in [6] (H69AR cells + 2 uM doxorubicin) is -14.2% (inactive). For the same compound, the inhibition was -3.24% (inactive) in [7], -2.95% (inactive) in assay [8] and 1.99% (inactive) in assay [14]. Besides, the growth inhibition in assay [9] was -12.4% (inactive); in [10], -11.1% (inactive). The viability increase in [11] is -3.24% (inactive). Besides, the RAM network inhibition in [15] was 5.8% (inactive).
